Screening results (PubChem BioAssay)
Compounds with a hit are over-represented: about 13% of the library has one in this group of screens.
USP28 block: inhibitors of human USP28 deubiquitinase. Q96RU2. inhibition, % at 25 µM. hit rate 3% among 47,000. purified USP28, Ub-rhodamine cleavage fluorescence, 30 min
Target sequence (Q96RU2 whole entry, looked up): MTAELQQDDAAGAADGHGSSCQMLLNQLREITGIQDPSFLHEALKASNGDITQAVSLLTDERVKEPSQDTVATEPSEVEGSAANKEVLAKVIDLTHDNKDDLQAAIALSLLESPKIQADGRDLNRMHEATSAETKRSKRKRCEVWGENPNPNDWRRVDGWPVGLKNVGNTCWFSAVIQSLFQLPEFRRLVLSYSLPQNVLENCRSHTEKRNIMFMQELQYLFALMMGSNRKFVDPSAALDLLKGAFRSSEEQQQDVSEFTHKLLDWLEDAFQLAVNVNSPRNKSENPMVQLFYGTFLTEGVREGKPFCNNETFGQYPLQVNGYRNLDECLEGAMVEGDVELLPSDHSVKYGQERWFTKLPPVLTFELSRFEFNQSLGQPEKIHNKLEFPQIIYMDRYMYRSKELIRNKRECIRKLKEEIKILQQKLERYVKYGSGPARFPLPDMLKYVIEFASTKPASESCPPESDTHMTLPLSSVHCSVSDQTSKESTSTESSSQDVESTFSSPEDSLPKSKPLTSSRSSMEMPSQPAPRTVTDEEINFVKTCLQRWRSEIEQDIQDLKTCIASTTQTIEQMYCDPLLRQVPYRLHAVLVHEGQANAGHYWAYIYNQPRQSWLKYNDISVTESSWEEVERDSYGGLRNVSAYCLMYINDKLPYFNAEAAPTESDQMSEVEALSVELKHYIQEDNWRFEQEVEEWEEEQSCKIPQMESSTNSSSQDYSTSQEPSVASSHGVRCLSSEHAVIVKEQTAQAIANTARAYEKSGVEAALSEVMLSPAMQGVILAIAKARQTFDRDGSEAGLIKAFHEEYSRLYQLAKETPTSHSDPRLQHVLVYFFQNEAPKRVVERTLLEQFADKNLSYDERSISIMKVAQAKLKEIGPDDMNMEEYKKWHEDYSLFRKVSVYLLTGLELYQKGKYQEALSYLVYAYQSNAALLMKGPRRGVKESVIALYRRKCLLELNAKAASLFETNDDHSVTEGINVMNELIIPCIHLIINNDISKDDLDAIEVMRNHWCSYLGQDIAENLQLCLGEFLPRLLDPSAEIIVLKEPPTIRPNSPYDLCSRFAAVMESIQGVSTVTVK
USP30 block: human USP30 deubiquitinase inhibition. AID 1645860. hit rate 5.3% among 47,000. inhibition, % at 25 µM. purified USP30, Ub-rhodamine cleavage fluorescence. Q70CQ3
USP10 block: blocks human USP10 ubiquitin-rhodamine cleavage | Q14694 | purified USP10, Ub-rhodamine fluorescence, 60 min | inhibition, % at 20 µM | hit rate 1.1% among 47,000 | AID 1645856
USP8 block: blocks human USP8 ubiquitin-rhodamine cleavage | P40818 | purified USP8, Ub-rhodamine cleavage fluorescence, 30 min | inhibition, % at 20 µM | hit rate 4.2% among 47,000 | AID 1645853
USP17 block: human USP17-like deubiquitinase inhibition; hit rate 6.5% among 47,000; purified USP17, Ub-rhodamine cleavage fluorescence, 3 h; inhibition, % at 50 µM; AID 1645855; A8MUK1
The depositor's hits bear a star; x = not tested or not shown. No stated cut-off is given here; in the data, active means inhibition above about 30%; inactive means the rest.

SMILES	USP28 block	USP30 block	USP10 block	USP8 block	USP17 block
N#Cc1ccc(COC(=O)c2ccc3ccccc3n2)cc1	64*	-29	-3	-5	-14
O=C(N[C@H]1[C@H](O)[C@H](O)C[C@@H]1c1ccncc1)C1CCOCC1	-9	10	0	-4	2
COc1ccc(-c2noc(NCCCN3CCN(c4ccccc4)CC3)n2)cc1	0	-1	0	-13	-9
O=C(Cn1c(=O)n(Cc2ccc(C(=O)NC3CCN(Cc4ccccc4)CC3)cc2)c(=O)c2ccccc21)NCC1CCCO1 (stereo not drawn)	4	-5	-3	-1	18
CN(C)S(=O)(=O)c1cccc(C(=O)OCc2ccccc2C#N)c1	36*	22	0	-1	0
Cc1ccc(NC(=O)c2nn(C)c3ccccc3c2=O)cc1	-9	-3	-1	-1	14
Cc1cc2c(cn1)C(=O)c1c(O)cc(O)cc1C2=O	34*	-216	0	-228	11
CC1(C)Cc2cccc(OCC(=O)Nc3nc4ccccc4[nH]3)c2O1	14	14	-1	12	20
CCn1ccc2c(cc(C(=O)Nc3ccccc3F)n2C)c1=O	74*	-6	0	-43	0
COc1ccc(Cl)cc1NC(=O)CSc1ncnc2nc[nH]c12	43*	33*	47*	74*	26
Cc1cc(NC(=O)COc2cccc(C(F)(F)F)c2)no1	8	13	2	24	48*
C=C(NC(=O)C(=C)NC(=O)c1ccc2c(n1)-c1coc(n1)C(=C)NC(=O)C(=C)NC(=O)c1nc(oc1C)C(=C)NC(=O)C(C(C)(C)O)NC(=O)C(=C)NC(=O)c1nc(oc1C)/C(=C/C)NC(=O)C(C(C)O)NC(=O)c1csc-2n1)C(N)=O (stereo not drawn)	0	-78	-10	4	36*
O=C(COc1ccc2ccc(=O)oc2c1)c1ccc2c(c1)OCCO2	-20	-179	-3	2	43*
Cc1ccc(Nc2nc(O)c(CC(=O)Nc3cccc(Cl)c3C)s2)cc1C	6	15	30*	63*	14
O=C(NCc1nc2ccccc2[nH]1)c1cccc(S(=O)(=O)N2CCc3ccccc32)c1	29	59*	7	-61	31*
O=c1ccc(-c2nc(-c3ccncc3)no2)cn1Cc1noc(-c2ccccc2)n1	-47	-180	-7	53*	-24
CCN1CCN(CCNC(=O)c2ccc(N3CCc4ccccc43)s2)CC1	12	-67	-1	-17	1
CC1=C(C(=O)OCCc2ccccc2)C(c2ccc3c(c2)OCO3)NC(=O)N1 (stereo not drawn)	34*	39*	8	6	14
CNc1cncc(C2CCCN2C(=O)c2cn3c(C)cccc3n2)n1 (stereo not drawn)	10	17	-1	13	12
CCOC(=O)c1cc2c(CSc3ccccc3)nn(C)c2s1	34*	36*	9	28	28
N#Cc1ccc(Cn2nnc(-c3cccc(Cl)c3)n2)cc1	73*	7	12	7	12
COCCCn1c(C(=O)NCCCO)cc2c(=O)n3cccc(C)c3nc21	-7	-7	1	0	0
COc1cc2oc(=O)c(CC(=O)N[C@@H](Cc3c[nH]c4ccccc34)C(=O)O)c(C)c2cc1OC	-3	-4	2	-4	x
Nc1ccc2oc(-c3cccc(-c4nc5cc(N)ccc5o4)n3)nc2c1	48*	68*	37*	73*	53*
Cc1cccc2nnc(N3CCCC(C(=O)NCc4ccccc4F)C3)n12 (stereo not drawn)	-6	-29	-2	0	0
SMILES	USP28 block	USP30 block	USP10 block	USP8 block	USP17 block
CC(NC(=O)c1ccccc1)c1nc2ccccc2n1CC(=O)Nc1ccc2c(c1)OCO2 (stereo not drawn)	15	49*	56*	74*	54*
COc1ccc(CCNC(=O)Cn2c(=O)c3sccc3n(Cc3cc(=O)n4ccccc4n3)c2=O)cc1OC	0	24	-1	0	11
CCOc1cc2[nH]c(=O)n(CC3CCC(C(=O)N4CCC5(CC4)OCCO5)CC3)c(=O)c2cc1OCC (stereo not drawn)	0	11	0	4	5
Cc1ccc(-c2c3c(=O)n(C)c(=O)n(C)c3cn2Cc2ccc(F)cc2)cc1	x	x	0	1	-5
Cc1nc(-c2ccc(C)c(S(=O)(=O)NC(C)C(=O)Nc3ccc(C)c(F)c3)c2)no1 (stereo not drawn)	24	36*	19	11	3
O=C(Nc1ccccc1)Nc1nccn(-c2ccc3c(c2)CCC3)c1=O	8	39*	7	-6	30*
COc1ccccc1N1CC(C(=O)Nc2nnc(Cc3ccccc3)s2)CC1=O (stereo not drawn)	10	7	5	0	-2
COc1nc(OC)nc(N(C2CCCCC2)C2CCCCC2)n1	-4	0	4	6	6
Cc1ccc(C(=O)NCCc2nnc3ccc(SCc4c(F)cccc4Cl)nn23)cc1	16	30*	2	15	6
O=C(COc1ccccc1)N(Cc1ccccc1O)c1ccccc1Cl	25	33*	15	14	29
COc1ccc(C(=O)Nc2cnc(N3CCCCC3)nc2)cc1	38*	-31	-6	-12	-13
CN1[C@H]2CCN(Cc3cnn(C)c3)CC[C@@H]2Oc2ccccc2S1(=O)=O	-7	-16	-1	-11	-21
CCC(=O)N1CCN(c2ccc(Nc3ccccc3)nn2)CC1	-4	-2	0	4	-15
Cc1nn(C)c(NC(=O)Nc2ccc(F)cc2F)c1C1=CCCCC1	-11	-8	-1	-2	0
COCCNc1ccc(-c2ccc(C)c(S(=O)(=O)N3CCOCC3)c2)nn1	5	20	3	21	16
Cc1nn(-c2ccccc2)c2[nH]c(=O)c(CNCC3CCCO3)cc12 (stereo not drawn)	-4	-18	3	2	9
Cn1c(=O)n(CC(=O)OCc2ccccc2)c(=O)c2c1nc1oc(C(C)(C)C)cn12	-12	-24	-4	-1	-7
Cc1ccc(NC(=O)c2cn(CC(O)c3ccc4c(c3)OCO4)nn2)cc1 (stereo not drawn)	19	47*	4	10	46*
COc1ccc(CCN[C@H]2CS(=O)(=O)C[C@@H]2S(=O)(=O)c2ccc(C)cc2)cc1	-4	-25	-3	-4	0
COc1cc2oc(C)cc(=O)c2c(O)c1CO	10	13	2	0	9
NS(=O)(=O)c1ccc(CCNC(=O)c2cc(-c3ccc4c(c3)OCO4)nc3ccccc23)cc1	14	-32	16	31*	-18
O=C1CC(c2cc(F)ccc2F)c2cc3c(cc2N1)OCCO3 (stereo not drawn)	14	20	2	6	9
Cc1ccc(NC(=O)Nc2ccc(C)n(CC(=O)Nc3ccc(C)c(C)c3)c2=O)cc1	7	7	66*	93*	1
